A selection: hits, their analogues and other compounds. The true share with any hit is near 3.1%.
MEKK2 WT-MEK5: raises or lowers MEK5 binding to wildtype human MEKK2 PB1 domain; bead flow cytometry, Alexa488-MEK5 binding to MEKK2 WT; actives lie on both sides; binding response (% of control), % at 10 µM; 1.1% of 290,000 active; AID 1531; in the data active = binding response below about 67% or above about 130%
ATG4B inhibitor: ATG4B (human) cysteine protease inhibition; Q9Y4P1; ATG4B cleavage of LC3-PLA2, NBD-HPC fluorescence, 1 h; AID 504462; inhibition, % at 8.33 µM; 0.51% of 340,000 active; in the data active = inhibition above about 40%
Target sequence (Q9Y4P1 whole entry, looked up): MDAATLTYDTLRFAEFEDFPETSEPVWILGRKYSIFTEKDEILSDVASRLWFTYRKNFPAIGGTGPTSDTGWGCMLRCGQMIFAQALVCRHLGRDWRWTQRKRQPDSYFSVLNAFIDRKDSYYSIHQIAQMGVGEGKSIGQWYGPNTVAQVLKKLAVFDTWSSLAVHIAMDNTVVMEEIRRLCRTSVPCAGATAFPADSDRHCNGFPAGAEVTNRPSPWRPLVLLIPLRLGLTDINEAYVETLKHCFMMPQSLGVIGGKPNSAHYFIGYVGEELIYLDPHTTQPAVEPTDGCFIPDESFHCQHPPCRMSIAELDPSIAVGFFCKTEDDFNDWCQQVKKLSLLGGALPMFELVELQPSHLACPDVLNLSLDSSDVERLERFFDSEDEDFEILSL
UBC13 inh: blocks human UBC13 polyubiquitin chain formation | P61088 | TR-FRET | inhibition, % at 20 µM | 0.47% of 330,000 active | AID 485273; in the data active = inhibition above about 45%, passing the limit was not always enough
Target sequence (P61088 whole entry, looked up): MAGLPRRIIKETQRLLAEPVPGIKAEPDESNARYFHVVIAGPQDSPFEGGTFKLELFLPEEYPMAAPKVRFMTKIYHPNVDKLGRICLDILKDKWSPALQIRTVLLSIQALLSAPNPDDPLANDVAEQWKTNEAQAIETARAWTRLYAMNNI
PREPL inhibitor: inhibits the human prolyl oligopeptidase-like enzyme. Q4J6C6. recombinant PREPL, fluorescence polarization activity-based probe. inhibition, % at 5.96 µM. 0.68% of 320,000 active. AID 2751; in the data active = inhibition above about 43%;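 note: 0% = enzyme with DMSO and 100% = wells lacking enzyme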
MEKK3 PB1 HTS: modulators (inhibitors or enhancers) of MEK5 binding to human MEKK3 PB1 domain | binding response (% of control), % at 10 µM | 1.4% of 290,000 active | Q99759 | bead-based flow cytometry, Alexa488-MEK5 binding to MEKK3; actives lie on both sides; 0 = blocked by unlabeled MEK5, 100 = vehicle | AID 1529;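 active = binding response more than 3 SD above or below the average of its plate-row segment, actives on both sides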;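 note: Alexa488 bead fluorescence after subtracting the streptavidin-only scavenger bead signal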
MEKK2mut PB1 HTS: signal of MEK5 binding to mutant human MEKK2 PB1 domain | percent response, % at 10 µM | 0.35% of 290,000 active | bead flow cytometry, Alexa488-MEK5 binding to MEKK2 mutant; in the data active = percent response above about 24%, passing the limit was not always enough
MEKK2wt confirm: raises or lowers MEK5 binding to wildtype human MEKK2, retest; binding response (% of control), % at 10 µM; 2.4% of 5,900 active; shares compounds with MEKK3 PB1 HTS; bead flow cytometry, Alexa488-MEK5 binding to MEKK2 WT; actives lie on both sides; in the data active = binding response below about 16% or above about 210%; inactive = in between
MEKK2mut-MEK5: signal of MEK5 binding to mutant human MEKK2, retest. shares compounds with MEKK3 PB1 HTS. bead flow cytometry, Alexa488-MEK5 binding to MEKK2 mutant. percent response, % at 10 µM. 2% of 5,900 active. AID 1893; in the data active = percent response mostly above about 71%, no sharp cut-off; inactive = mostly below about 38%;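 note: higher means compound restores mutant binding toward wildtype level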
MEKK3-MEK5 inh: MEKK3-MEK5 PB1 inhibition, single concentration confirmation. shares compounds with MEKK3 PB1 HTS. bead flow cytometry, Alexa488-MEK5 binding to MEKK3; hits give low values. binding response (% of control), % at 10 µM. 1.8% of 5,900 active. AID 1894;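 active = binding response below 72% of control, or above a set upper limit, though filed actives all read lower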;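 note: 100% = DMSO only wells and 0% = binding blocked by excess unlabeled MEK5; lower values mean stronger disruption of MEK5 binding to MEKK3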
Starred values were filed as active, the others as inactive; · = no result given; [ ] = another dose, or the depositor's remark.

SMILES | MEKK2 WT-MEK5 | ATG4B inhibitor | UBC13 inh | PREPL inhibitor | MEKK3 PB1 HTS | MEKK2mut PB1 HTS | MEKK2wt confirm | MEKK2mut-MEK5 | MEKK3-MEK5 inh
Cc1cc(-c2nnnn2-c2ccc(F)cc2)no1 | 96 | -4 | 4 | -3 | 99 | -12 | · | · | ·
CCC(=O)Nc1cccc(NC(=O)c2ccc(Br)cc2)c1 | 107 | -6 | 8 | -8 | 135* | 1 | 94 | -12 | 92
CCC(=O)Nc1ccccc1C(=O)OCC(=O)c1cccc2ccccc12 | 79 | 10 | -22 | 9 | 68*[inhibitor] | -11 | 99 | -9 | 100
COc1ccc(CCN2C(=O)CCC2(C)C(=O)NC2CCCC2)cc1OC (stereo unspecified) | 45*[inhibitor] | -1 | 11 | 2 | 35*[inhibitor] | -16 | 101 | -1 | 100
O=C(CSc1ccc(-c2ccc(Br)cc2)nn1)NC1CCCC1 | 96 | 6 | -10 | 28 | 94 | -2 | · | · | ·
COc1ccc(Cc2nc3ccc(C(=O)N4CCN(C)C(C)C4)cc3o2)cc1OC (stereo unspecified) | 100 | 18 | 1 | -4 | 101 | 6 | · | · | ·
Cc1oc(-c2ccc(Cl)cc2)cc1C(=O)NC1CCN(Cc2ccccc2)CC1 | 175* | -4 | 10 | -71 | 107 | 50 | 173 | 47 | 108
CCn1c(SCC(=O)N/N=C/C=C/c2ccco2)nnc1-c1ccccc1 | 106 | 4 | -5 | 4 | 128* | 0 | 103 | 4 | 100
COc1ccc(N=c2oc3ccc(OC)cc3cc2-c2nc3ccccc3[nH]2)cc1 | 105 | 5 | -7 | -9 | 124* | 5 | 101 | 6 | 100
Cc1ccc(C2C(C#N)=C(N)Oc3n[nH]c(-c4cccs4)c32)cc1 (stereo unspecified) | 96 | -11 | 2 | -3 | 91 | -2 | · | · | ·
Cc1ccc(Oc2nc3ccccn3c(=O)c2/C=C(\C#N)C(=O)Nc2c(C)n(C)n(-c3ccccc3)c2=O)c(C)c1 | 97 | -14 | -11 | 10 | 74*[inhibitor] | -1 | 111 | 16 | 104
O=C(Cn1c2c(c(=O)n3ncnc13)CCC2)N/N=C/c1cccs1 | 94 | 1 | -5 | 11 | 94 | -2 | · | · | ·
C/C(=N\Nc1cc(N2CCCCC2)nc(C)n1)c1ccc(Br)cc1 | 183* | -3 | 28 | 25 | 118 | 45* | 159 | 29 | 105
COc1cc(C(=S)N2CCCC2)ccc1OCC(N)=O | 100 | -2 | 1 | -9 | 95 | 3 | · | · | ·
Cc1nn(CC2CC2)c(=O)n1-c1ccc(F)cc1 | 115 | -3 | -17 | 10 | 129* | 3 | 100 | 0 | 100
O=C(Cc1cc(C(=O)O)c2ccccc2n1)Nc1ccccc1 | 92 | 15 | -7 | 29 | 101 | -2 | · | · | ·
CCOc1ccccc1CN1CCN(Cc2c[nH]c3ccccc23)CC1CCO (stereo unspecified) | 134* | 2 | 10 | · | 113 | 20 | 126 | 19 | 108
CCc1ccc(-c2nc(CN3CCC(C(=O)NCc4ccc(F)cc4)CC3)c(C)o2)cc1 | 145* | 27 | 19 | -7 | 104 | 13 | 117 | 3 | 104
CC(C)(C)c1ccc(C(=O)OCC(=O)Nc2sc3c(c2C#N)CCC3)cc1 | 106 | -4 | 4 | 16 | 132* | 1 | 76 | -19 | 74
NC(=O)SC/C(=N\S(=O)(=O)c1ccccc1)Nc1ccccc1 | 101 | 5 | -4 | 10 | 102 | 2 | · | · | ·
CC1CCCCC1NC(=O)CN1c2cccc3cccc(c23)S1(=O)=O (stereo unspecified) | · | -5 | 9 | 13 | · | · | · | · | ·
COc1ccc(-c2nc3c(c(=O)c4ccccc4n3C)c(=O)n2Cc2ccccc2)cc1 | 105 | -5 | 1 | 4 | 149* | 0 | 99 | 3 | 102
CNC(=O)c1c(C)nn(-c2ccc(F)c(Cl)c2)c1-c1cc(C)on1 | 102 | -6 | -3 | 10 | 96 | -12 | · | · | ·
Clc1ccc(-c2csc3ncnc(N4CCc5ccccc5C4)c23)cc1 | 102 | -19 | 3 | -3 | 131* | 0 | 106 | -1 | 97
CCC(C)c1ccc(NC(=O)Nc2cnccn2)cc1 (stereo unspecified) | 106 | 4 | -2 | 5 | 102 | 4 | · | · | ·
SMILES | MEKK2 WT-MEK5 | ATG4B inhibitor | UBC13 inh | PREPL inhibitor | MEKK3 PB1 HTS | MEKK2mut PB1 HTS | MEKK2wt confirm | MEKK2mut-MEK5 | MEKK3-MEK5 inh
CCCCN1C(=O)N(c2nnc(C(C)(C)C)s2)C(O)C1c1ccc(C)cc1 (stereo unspecified) | 99 | -8 | -2 | 8 | 97 | -1 | · | · | ·
COc1ccc(/C=N\NC(=O)CC(=O)Nc2cccc(Cl)c2)cc1OC | 77 | 0 | -3 | 5 | 73*[inhibitor] | -10 | 103 | 4 | 103
Cc1cc2ncc(Cl)nc2cc1C | 106 | -1 | 8 | 7 | 106 | 2 | · | · | ·
Cc1n[nH]c(=S)n(/N=C/c2cccs2)c1=O | 103 | -2 | 8 | 1 | 102 | 6 | · | · | ·
COc1ccc(C(CCNCc2ccc(OC(C)C)cc2)C(C)C)cc1 (stereo unspecified) | 126 | 2 | 37 | -39 | 102 | 15 | · | · | ·
COc1cc(CNCCc2ccc(S(N)(=O)=O)cc2)ccc1OCc1ccc(Cl)cc1 | 232* | -30 | 37 | 25 | 105 | 71* | 150 | 20 | 108
NC(=O)NC(CC(=O)NCCc1ccccn1)c1ccccc1Cl (stereo unspecified) | 92 | 0 | 0 | 15 | 96 | -8 | · | · | ·
O=C(C1CC1)N1CCc2cc(S(=O)(=O)NCc3ccccc3)ccc21 | 98 | -3 | 1 | 8 | 99 | 0 | · | · | ·
CCN(CC)CC1CN(N=Cc2ccc([N+](=O)[O-])o2)C(=O)O1 (stereo unspecified) | · | -3 | · | · | · | · | · | · | ·
COc1ccc(CC(=O)OCC(=O)NCc2ccccc2Cl)cc1 | 136 | 8 | -3 | -3 | 151* | 5 | 107 | 4 | 105
Cc1cc(C)c2cc(C#N)c(N3CCCN(C(=S)NCCCN(C)C)CC3)nc2c1 | 120 | 2 | 16 | 31 | 99 | 32* | 119 | 3 | 99

Screening data deposited in PubChem BioAssay by several laboratories.
